Reference: PubChem BioAssay AID504594 (Broad Institute, 2011)
Screen size: about 2,000 compounds; fewer than 10 were called active. Not all results are given here. Unmarked numbers belong to inactive results.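 How the source made its calls: active means growth inhibition of at least 75% in every replicate, which also brings the mean inhibition to 75% or more; inconclusive means mean inhibition 75% or more but some replicate under 75%; inactive means the rest.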

Assay: reduced viability of yeast carrying PfHsp90 – S. cerevisiae, BacTiter-Glo luminescence, antimalarial PfHsp90 inhibitor project, primary screen (AID 504594);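 further: 0% = DMSO neutral control wells and 100% = 20 µM radicicol control wells; higher value means stronger growth inhibition because the sign is flipped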
Settings: S. cerevisiae expressing PfHsp90, BacTiter-Glo growth, 48 h; at 9.4 µM; stronger effect = higher value
Molecule `O=C(CC(NC(=O)OCc1ccccc1)C(=O)O)OCc1ccccc1` (stereo not drawn) has a growth inhibition of 0.482%.
Molecule `CCN(CC)CCN1C(=O)C(=O)/C(=C(/O)c2c(C)[nH]c(C(=O)OC)c2C)C1c1cccnc1` (stereo not drawn) has a growth inhibition of -4.71%.
Work on `COc1ccccc1C1(CC(=O)N2CCCCC2)CCOC(C(C)C)C1` (stereo not drawn) yielded a growth inhibition of 14.4%.
With `Cn1cnc2c1c(=O)n(CC(O)CO)c(=O)n2C` (stereo not drawn) the growth inhibition was -5.12%.
With `CCc1cc2c(C)cc(=O)oc2cc1OC(=O)C1CCCN1C(=O)OC(C)(C)C` (stereo not drawn) the growth inhibition was 5.63%.
Work on `COC(=O)c1cc(OC)c(OC)cc1NC(=O)CN1C(=O)c2ccccc2C1=O` yielded a growth inhibition of -14.3%.
Work on `O=C(CN1CC[n+]2c(-c3cccs3)csc21)c1ccc(Br)cc1` yielded a growth inhibition of -7.32%.
For `Cn1c(=O)[nH]c2nnc(-c3ccc(Cl)c(Cl)c3)nc2c1=O`, the growth inhibition was 1.34%.
For `CC(C)CC(=O)NC(NC(=O)CC(C)C)c1cccc([N+](=O)[O-])c1`, the growth inhibition was 2.96%.
Molecule `COC1CCN(Cc2cn(Cc3ccccc3)nc2-c2cc3ccccc3o2)CC1` has a growth inhibition of 3.22%.
In the case of `CC1(C)Oc2ccc(C#N)cc2[C@@H](N2CCCC2=O)[C@@H]1O`, the growth inhibition is reported as 7.78%.
For `COc1ccc(C2NC(=O)c3ccccc3N2)cc1OC` (stereo not drawn), the growth inhibition was -3.61%.
`COc1ccc(CCNC(=O)CC(c2ccccc2)c2cccc(C)c2O)cc1OC` (stereo not drawn) gave a growth inhibition of -1.09%.
`O=C(/C=C/c1ccc(F)cc1)NC(=S)N1CCCCC1c1cccnc1` (stereo not drawn) showed a growth inhibition of 4.68%.
In the case of `CC1(C)CC(CC(=O)O)(c2ccc(Cl)cc2)CCO1` (stereo not drawn), the growth inhibition is reported as 4.78%.
Molecule `CC1(C)NC(C(=O)O)Cc2c1[nH]c1ccccc21` (stereo not drawn) has a growth inhibition of 7.2%.
Molecule `CC(C)N(Cc1nccn1C)C(=O)CC1C(=O)NCCN1Cc1ccccc1C(F)(F)F` (stereo not drawn) has a growth inhibition of -0.671%.
Work on `Cc1ccc(CN2CCN(Cc3cn[nH]c3C3CCCCC3)CC2CCO)cc1` (stereo not drawn) yielded a growth inhibition of -25.7%.
Molecule `Cn1c(Oc2ccc3c(c2)OCO3)nc2c1c(=O)n(Cc1ccccc1)c(=O)n2C` has a growth inhibition of 5.1%.
`C=C(C)[C@@H]1CC=C(CN2CCC(N3CCC(C(=O)N4CCCC4)CC3)CC2)CC1` gave a growth inhibition of -0.183%.
With `O=[N+]([O-])c1ccc(O)c2ncccc12` the growth inhibition was 93.7% (active).
With `COc1ccc2[nH]c3c(c2c1)CCn1c-3nc2ccccc2c1=O` the growth inhibition was 0.118%.
For `Cc1cccc2c1CC(C)(C)N/C2=C\C(N)=O`, the growth inhibition was 1.18%.
`CCc1ccc(CN(C)Cc2nc(Cc3ccccc3)no2)nc1` gave a growth inhibition of -0.638%.
With `Cc1ccc(OCCCCn2ccnc2C)c(C)c1` the growth inhibition was -3.77%.
Molecule `COC(=O)c1[nH]c(=O)c2ccccc2c1O` has a growth inhibition of -11.7%.
`COc1cc2c(cc1O)CCN(C(=O)c1ccco1)C2C` (stereo not drawn) gave a growth inhibition of 3.62%.
Work on `COc1cccc(N2C(=O)[C@H]3C(C(=O)c4cnccn4)=NN[C@H]3C2=O)c1` yielded a growth inhibition of -1.02%.
`Cn1nc(-c2ccccn2)nc2c(=O)n(C)c(=O)nc1-2` gave a growth inhibition of -12.4%.
Work on `COc1ccc(C(=O)NCC2OCCc3ccccc32)cc1` (stereo not drawn) yielded a growth inhibition of -3.22%.
`CC(C)Cc1ccc(C(C)C(=O)Nc2ccc(O)cc2)cc1` (stereo not drawn) gave a growth inhibition of -4.11%.
In the case of `Fc1cccc(Cc2noc(CN3CCN(c4cnccn4)CC3)n2)c1`, the growth inhibition is reported as -2%.
Molecule `CC(=O)C1=C(O)C(=O)OC1c1ccc(C)cc1` (stereo not drawn) has a growth inhibition of 14.7%.
Work on `COc1ccc(CNC(=O)N[C@H](C(=O)O)C(C)C)cc1OC` yielded a growth inhibition of -0.856%.
With `COc1ccc(C(=O)O)cc1F` the growth inhibition was -4.03%.
Molecule `COc1ccccc1OCC(=O)O` has a growth inhibition of -2.4%.
Molecule `CC(=O)c1c(C)[nH]c(C(=O)OCc2ccccc2)c1C` has a growth inhibition of -16%.
In the case of `CCC(C)n1ncn(-c2ccc(N3CCN(c4ccc(OCC5COC(Cn6cncn6)(c6ccc(Cl)cc6Cl)O5)cc4)CC3)cc2)c1=O` (stereo not drawn), the growth inhibition is reported as -1.74%.
For `O=C(O)c1ccccc1C(=O)OCCCCOC(=O)c1ccccc1C(=O)O`, the growth inhibition was -3.9%.
In the case of `CC(C)c1ccc2[nH]c3c(c2c1)CCCC3=O`, the growth inhibition is reported as 0.593%.
Work on `COc1cccc(C2CC(=O)C3=C(C2)Nc2ccccc2N(C(=O)CCC(=O)O)C3c2ccc(F)cc2)c1` (stereo not drawn) yielded a growth inhibition of 3.39%.
Molecule `O=C(CN1CCN(Cc2ccccc2)CC1)N1CCCc2c1c(=O)oc1ccc(O)cc21` has a growth inhibition of -7.45%.
For `COC(=O)c1cc(-c2ccc(OC)c(OC)c2)on1`, the growth inhibition was -8.12%.
For `Cc1cc(=O)oc2cc(OC(C)C(=O)NCC3CCCO3)ccc12` (stereo not drawn), the growth inhibition was -2.4%.
In the case of `O=C(O)c1ccc(OCCn2ccnc2)cc1`, the growth inhibition is reported as -4.4%.
`COc1ccc2cc(C(=O)Nc3ccc(S(N)(=O)=O)cc3)sc(=O)c2c1OC` gave a growth inhibition of 5.36%.
Molecule `CC1(C)Cc2ccccc2C(C(Cc2ccccc2)C(N)=O)=N1` (stereo not drawn) has a growth inhibition of -4.58%.
Work on `COc1ccc(-c2cc(=O)oc3cc(OC(C)C(=O)O)ccc23)cc1` (stereo not drawn) yielded a growth inhibition of -0.213%.
